# Compounds with a hit are over-represented: about 19% of the library has one in this group of screens.
# Shiga toxin inh – A qHTS for Small Molecule Inhibitors of Shiga Toxin; hit rate 9.2% among 290,000; inhibition, % at 38.7 µM; Vero cells, Shiga toxin protein synthesis inhibition reporter; in the data active means inhibition mostly above about 28%, no sharp cut-off; inactive means mostly below about 43%; further: 0% is about no effect
# AMA1 RON2 block – qHTS for Inhibitors of AMA1-RON; Towards Development of Antimalarial Drug Lead: Primary Screen | AlphaScreen AMA1-biotinylated RON2 peptide binding | Potency, µM (doses to about 58.2 µM), for inactives: at the top dose activity change, negative = inhibition, actives largely listed as inhibitors | hit rate 0.2% among 360,000;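 further: potency means the concentration at half of the fitted maximal effect; 0% = vehicle wells and -100% = peptide control; nearly all actives have a fitted effect of over 45% in size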
#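 AMA1 (3D7) with his tag at 25 nM final met compounds first, then biotinylated RON2 peptide at 25 nM; detection used donor plus acceptor beads, 10 µg/mL apiece, read by AlphaScreen after 30 min at room temperature.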
# SARS PLP yeast – qHTS of Yeast-based Assay for SARS-CoV PLP; hit rate 0.19% among 330,000; S. cerevisiae expressing SARS-CoV PLpro, growth rescue; Potency, µM (doses to about 32.9 µM), for inactives: top-dose activity, positive = growth rescue, hits mostly activators; calls by dose curve; further: potency means the concentration at half of the fitted maximal effect; 0% is about no effect; nearly all actives have a fitted effect of over 55% in size
# Cycloheximide cs – Cycloheximide Counterscreen for Small Molecule Inhibitors of Shiga Toxin; cell reporter, cycloheximide protein synthesis inhibition counterscreen; max response, %; hit rate 12% among 300,000; in the data active means max response mostly above about 13%, no sharp cut-off; inactive means mostly below about 14%; further: read at 38.3 µM for the half of the compounds with a filed dose; 0% is about no effect
# Pf growth 96h – Primary qHTS for delayed death inhibitors of the malarial parasite plastid, 96 hour incubation | P. falciparum luciferase reporter growth, 96 h | Potency, µM (highest dose often 28.7 µM), for inactives: at the highest dose activity change, negative = inhibition, hits mostly inhibitors | hit rate 6.9% among 320,000 | AID 504834, 2011; further: potency means the concentration at half of the fitted maximal effect; on the % scale 0 is the no-effect control and ±100 the full control effect
#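 Compounds incubated with erythrocytes infected by luciferase-expressing P. falciparum (2% hematocrit, 0.05% parasitemia final) for 96 hours, 37 C in 5% CO2. Growth inhibition scored as decreased luciferase luminescence.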
# Pf growth 48h – Primary qHTS for delayed death inhibitors of the malarial parasite plastid, 48 hour incubation; P. falciparum luciferase growth in erythrocytes, 48 h; Potency, µM (series often up to 28.7 µM), without a hit: at the top dose activity change, negative = inhibition, usual class: inhibitors; hit rate 5.9% among 310,000; AID 504832, 2011; further: potency means the concentration at half of the fitted maximal effect; on the % scale 0 is the no-effect control and ±100 the full control effect
#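 Luciferase-expressing parasites in RBCs, 2% Hct / 0.1% parasitemia final; RPMI 1640 + 0.5% Albumax; 37 C, 5% CO2, one generation; luminescence read-out, lower signal = inhibition.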
# The depositor's hits bear a star; i = inactive; ? = inconclusive; nt = no result given; + = active, no number; [ ] = remark or other dose. Unless noted, the call rests on the fitted dose curve; in most records, active means well fitted curve in the direction sought with a large enough effect; inconclusive means small, poorly fitted or top-dose-only effect, or another doubt; inactive means no such curve, though single readings can be large; an effect the other way counts as inactive or inconclusive.
SMILES,Shiga toxin inh,AMA1 RON2 block,SARS PLP yeast,Cycloheximide cs,Pf growth 96h,Pf growth 48h
c1ccc(-c2csc(-n3cccn3)n2)cc1,46,25%,-2%,51*,72%,i
Cc1ccccc1OCc1ccc(C(=O)N2CC(C)OC(C)C2)o1 (stereo not drawn),-12,-9%,-2%,4,?,-13%
COc1ccc(NC(=O)C2CCCN2S(=O)(=O)c2cccc3nsnc23)c(OC)c1 (stereo not drawn),17,2%,4%,12,10µM*,?
COc1ccc(C(=O)Nc2nnc(SCC(=O)Nc3ccc(NC(C)=O)cc3)s2)c(OC)c1,119*,-5%,2%,48*,72%,141%
Cc1cc(C)c2sc(N)nc2c1,8,23%,-2%,-4,2%,3%
CCOc1ccc(NC(=S)Nc2ccc(OCc3ccccc3)cc2)cc1,4,-1%,-7%,11*,-12%,-24%
COc1ccc(/C=C/C(=O)N[C@@H](C)C(=O)O)cc1,6,-13%,-19%,-5,7%,-2%
COc1ccccc1N1CCN(S(=O)(=O)CCNC(=O)CCc2ccccc2)CC1,nt,1%,nt,nt,nt,nt
Cc1cc(C)cc(OCC(=O)O/N=C(\N)c2ccccn2)c1,68,17%,0%,31,?,25%
CC(=O)N/C(=C\c1ccccc1)C(=O)OC(C)C(=O)NCc1ccccc1 (stereo not drawn),nt,-1%,2%,nt,1%,-1%
Cc1cccc(N2CCN(C(=O)Cc3c(C(=O)O)[nH]c4ccc(Cl)cc34)CC2)c1C,-18,2%,1%,-3,17%,-5%
Cc1oc(=O)oc1CN1CCN(c2cc3c(cc2F)c(=O)c(C(=O)O)c2n3C(C)S2)CC1 (stereo not drawn),nt,nt,nt,nt,1.7µM*,2.4µM*
CCN(C(=O)CN1C(=O)S/C(=C\c2cccc(OC)c2)C1=O)C1CCS(=O)(=O)C1 (stereo not drawn),1,27%,-1%,3,8.3µM*,?
CN(C(=O)c1ccc(-c2ccccc2)cc1)C1CCCCC1,nt,18%,nt,nt,nt,nt
O=C(Nc1cccc(-c2cn3ccccc3n2)c1)C1CC1,46*,5%,-3%,35*,31%,40%
O=C(CC1S/C(=N\S(=O)(=O)c2ccc(F)cc2)N(c2ccccc2)C1=O)Nc1ccccc1 (stereo not drawn),10,10%,12%,-2,38%,-8%
COc1cccc(C2=NOC(C(=O)NCCN3CCOCC3)C2)c1 (stereo not drawn),18,4%,-2%,-2,8.3µM*,?
CCN1C(=O)[C@H]2[C@@H](c3ccc(-c4ccc(C(C)=O)cc4)cc3)N3CCCC[C@@]3(C(=O)OC)[C@H]2C1=O,nt,1%,-2%,nt,12µM*,?
CCCCN1CC(O)=C(c2nc3ccccc3s2)C1=N,44,5%,-6%,25*,nt,11%
Cc1cccc(C(=O)Oc2ccc(/C=N/NC(=O)c3cc(O)cc(O)c3)cc2)c1,1,?,7%,12,38%,?
O=C(CCNC(=O)c1ccccc1Cl)Nc1ccncc1,-3,-6%,13%,-2,0%,17%
O=C(Nc1ccc(Cl)cc1)Nc1nnc(SCc2ccccc2)s1,23,2%,-23%,6,?,12%
Cc1noc(C(=O)Nc2cc(Cl)ccc2O)c1Cl,32,-9%,-6%,18,19%,5.2µM*
CCC(C)CCCCNC1=NCCS1 (stereo not drawn),11,7%,-4%,4,?,?
COc1ccc([C@H]2C=C(C(=O)O)O[C@@H](OCCCCO)C2)cc1,-2,63%,-1%,2,19%,7%
SMILES,Shiga toxin inh,AMA1 RON2 block,SARS PLP yeast,Cycloheximide cs,Pf growth 96h,Pf growth 48h
O=C(Nc1cccnc1)c1cc(-c2ccc(Cl)c(Cl)c2)on1,47*,5%,-4%,21*,?,78%
CC=Cc1cc(OC)c2c(c1)C(C)C(c1ccc(O)c(OC)c1)O2 (stereo not drawn),nt,-25%,nt,nt,nt,nt
CCOc1ccccc1CN1C(=O)c2ccccc2C1C(=O)NC(C)CC (stereo not drawn),-14,2%,17%,-2,8.3µM*,-30%
Cc1ccc(S(=O)(=O)C2(C(=O)N3CCCCCC3)CC2)cc1,16,4%,-1%,8,4.1µM*,-1%
CCC(C)(C)c1ccc(Oc2ccc(N)cc2)cc1,-32,?,-19%,-6,?,?
Cc1ccccc1NC(=O)c1cc[n+]([O-])cc1,27,10%,nt,-8,25%,1%
Cc1ccc(Cl)cc1NC(=S)N/N=C/c1cccc2ccccc12,12,27%,0%,2,?,2.1µM*
O=C(Cn1c(=O)oc2ccccc21)NC(=O)NCc1ccco1,-4,10%,-3%,-3,22%,nt
CCSc1nnc(-c2cccnc2)n1-c1ccc(Cl)c(C)c1,-14,-14%,10%,-1,12µM*,nt
O=C(N/N=C/c1cccc([N+](=O)[O-])c1)c1ccc(CN2CCOCC2)cc1,13,20%,10%,-3,44%,-2%
CCC[C@@H](CN1CCC[C@H]1CN1C(N)=NC[C@H]1C(C)C)N1C[C@@H](Cc2ccccc2)N(CCCC2CCCC2)C1=N,nt,-7%,-3%,nt,nt,nt
CSc1nc(C(=O)N2CCc3c([nH]c4ccccc34)C2c2ccccn2)cs1 (stereo not drawn),-4,-18%,-3%,-3,18%,0%
Cc1cccc(Cn2nnc3c2C(=O)c2ccccc2C3=O)c1,+,-14%,6%,27*,2.9µM*,?
CCOC(=O)c1c(NC(=S)Nc2ccccc2)sc2c1CCN(CC)C2,5,10%,-21%,2,58%,6.6µM*
CC1C(=O)N2CCCc3cc(S(=O)(=O)NCc4ccccc4Cl)cc1c32 (stereo not drawn),-1,-11%,-1%,2,-13%,13µM*
COc1ccc(S(=O)(=O)N2CCOCC2)cc1NC(=O)CC(C)c1ccccc1 (stereo not drawn),nt,9%,2%,nt,nt,nt
Cn1ccsc1=NC(=O)c1ccc(S(C)(=O)=O)c([N+](=O)[O-])c1,36*,7%,-4%,43*,15%,42%
Cc1nc2ccc(NC(=O)c3cc(Cl)ccn3)cc2s1,82*,-18%,2%,62*,179%,50%
Cc1ccc(S(=O)(=O)c2nnn3c2nc(N2CCOCC2)c2ccccc23)c(C)c1,-4,?,-1%,-1,14%,?
CCOC(=O)c1c(C)n(OCc2ccccc2)c2ccc3c(no[n+]3[O-])c12,-2,-4%,2%,1,nt,-8%
CCOc1ccccc1NC(=S)/C(=C(\[O-])c1ccc2c(c1)OCCO2)[n+]1ccc(CC)cc1,-14,63%,6%,7,2.3µM*,nt

# Assay outcomes (PubChem BioAssay)
